Source: PubChem
Most compounds without a hit are left out; they make up all but 2.4% or so of the library.
FEN1 inh – human FEN1 inhibition | P39748 | Recombinant FEN1 flap cleavage, fluorescence, 15 min | Potency, µM (series often up to 114 µM), inactives show at the top dose activity change, negative = inhibition, most hits filed as inhibitors | 390,000 tested, 0.35% active | AID 588795; note: % is set by controls: 0 for no effect and ±100 for the full control effect; nearly all actives have a fitted effect of over 65% in size
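FEN1 at 10 nM, compound pretreatment for 15 min (room temperature), 50 nM final substrate to initiate; endpoint reads at 0 and 15 min; DMSO-only plates used as vehicle background.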
WRN helicase inh – inhibitors of human WRN helicase; WRN helicase unwinding, fluorescent forked duplex, kinetic; Q14191; 360,000 tested, 0.46% active; Potency, µM (titrated, usually from 114 µM), without a hit: at the top dose activity change, negative = inhibition, most hits filed as inhibitors; note: % is set by controls: 0 for no effect and ±100 for the full control effect; nearly all actives have a fitted effect of over 55% in size
Target sequence (Q14191 whole entry, looked up): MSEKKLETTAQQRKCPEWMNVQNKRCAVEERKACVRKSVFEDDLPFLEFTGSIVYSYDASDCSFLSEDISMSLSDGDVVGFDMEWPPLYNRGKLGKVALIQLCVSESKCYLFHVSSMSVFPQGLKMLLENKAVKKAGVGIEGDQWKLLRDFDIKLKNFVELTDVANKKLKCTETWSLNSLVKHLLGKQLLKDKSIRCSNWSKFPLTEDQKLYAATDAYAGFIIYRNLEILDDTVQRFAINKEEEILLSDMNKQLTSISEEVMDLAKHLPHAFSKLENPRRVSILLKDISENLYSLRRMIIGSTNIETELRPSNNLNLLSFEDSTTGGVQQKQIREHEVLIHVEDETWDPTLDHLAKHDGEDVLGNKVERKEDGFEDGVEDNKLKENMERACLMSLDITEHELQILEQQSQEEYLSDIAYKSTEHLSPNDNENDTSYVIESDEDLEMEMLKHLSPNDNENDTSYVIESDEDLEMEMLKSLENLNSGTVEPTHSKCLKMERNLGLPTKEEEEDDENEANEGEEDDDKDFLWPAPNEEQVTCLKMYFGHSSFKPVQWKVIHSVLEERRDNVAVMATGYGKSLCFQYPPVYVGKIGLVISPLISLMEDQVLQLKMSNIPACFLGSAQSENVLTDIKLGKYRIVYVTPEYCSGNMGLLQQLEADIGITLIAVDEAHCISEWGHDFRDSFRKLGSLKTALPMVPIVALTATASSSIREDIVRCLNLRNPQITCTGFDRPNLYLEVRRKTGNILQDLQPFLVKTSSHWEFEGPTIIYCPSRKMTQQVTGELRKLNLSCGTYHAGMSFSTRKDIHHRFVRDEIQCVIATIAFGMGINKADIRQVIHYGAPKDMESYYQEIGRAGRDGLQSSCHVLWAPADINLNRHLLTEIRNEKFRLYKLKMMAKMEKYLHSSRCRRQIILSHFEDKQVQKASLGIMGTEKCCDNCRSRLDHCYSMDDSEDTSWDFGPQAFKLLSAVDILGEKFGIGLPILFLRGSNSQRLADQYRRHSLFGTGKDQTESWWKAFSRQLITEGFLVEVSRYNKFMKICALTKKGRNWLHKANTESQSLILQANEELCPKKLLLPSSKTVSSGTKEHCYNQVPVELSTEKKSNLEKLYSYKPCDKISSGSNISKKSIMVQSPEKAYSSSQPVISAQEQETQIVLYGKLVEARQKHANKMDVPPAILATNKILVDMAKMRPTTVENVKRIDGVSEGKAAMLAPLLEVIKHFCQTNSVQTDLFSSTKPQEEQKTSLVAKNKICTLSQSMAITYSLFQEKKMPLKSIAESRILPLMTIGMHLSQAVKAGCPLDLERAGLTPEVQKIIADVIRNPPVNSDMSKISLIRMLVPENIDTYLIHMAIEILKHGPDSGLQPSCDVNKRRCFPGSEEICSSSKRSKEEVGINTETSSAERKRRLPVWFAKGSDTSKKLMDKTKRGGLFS
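Screening of the MLSMR collection measured strand separation of a quenched forked DNA duplex (100 nM) by 20 nM WRN with 2 mM ATP, all final. Compounds were preincubated with enzyme 15 min at room temperature.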
POLB inh – inhibitors of human DNA polymerase beta; 340,000 tested, 1.3% active; Potency, µM (top dose mostly 114 µM), for inactives: at the highest dose activity change, negative = inhibition, most hits filed as inhibitors; P06746; Pol beta primer extension/strand displacement, fluorescence kinetic; AID 485314; note: % is set by controls: 0 for no effect and ±100 for the full control effect
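Values derive from four-parameter Hill fits of normalized kinetic data: reads at 0 and 10 min following addition of 50 nM substrate to 10 nM Pol beta preincubated 15 min with compound.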
POLI inh – DNA polymerase iota (human) inhibition; 390,000 tested, 1% active; Pol iota fluorescent replication assay, 10 min; Potency, µM (titrated, usually from 115 µM), inactives show at the highest dose activity, negative = inhibition, usual class: inhibitors
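Pol iota at 10 nM preincubated 15 min with compounds at room temperature; reaction started with fluorescent substrate, 50 nM final. Fluorescence read kinetically at 0 and 10 min; buffer-only wells as negative control.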
Pol kappa inh – blocks human DNA polymerase kappa activity; Q9UBT6; purified Pol kappa, fluorescent DNA synthesis assay, 10 min; Potency, µM (series often up to 107 µM), without a hit: at the top dose activity, negative = inhibition, usual class: inhibitors; 400,000 tested, 0.53% active; note: % is set by controls: 0 for no effect and ±100 for the full control effect
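Kinetic fluorescence screen: compound preincubated 15 min RT with 10 nM enzyme; 50 nM substrate (final) initiates; reads at 0/10 min.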
POLH inh – blocks human DNA polymerase eta activity; Q9Y253; recombinant Pol eta, fluorescent DNA replication assay; Potency, µM (titrated, usually from 114 µM), for inactives: top-dose activity change, negative = inhibition, most hits filed as inhibitors; 390,000 tested, 1.2% active; AID 588591; note: % is set by controls: 0 for no effect and ±100 for the full control effect
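Pol eta (10 nM) was preincubated with compounds for 15 min at room temperature, after which fluorescent replication substrate (50 nM final) was added to start the reaction. Fluorescence was read kinetically at 0 and 10 min.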
* marks the source's active call; other numbers are inactive results; ? = inconclusive; nt = no result given; [ ] = another dose, or the depositor's remark. Calls come from the whole dose curve; as a rule, active = well fitted curve in the direction sought with a large enough effect; inconclusive = small, poorly fitted or top-dose-only effect, or another doubt; inactive = no such curve, though single readings can be large; an effect the other way counts as inactive or inconclusive. Potency is the fitted concentration of half-maximal effect.

SMILES	FEN1 inh	WRN helicase inh	POLB inh	POLI inh	Pol kappa inh	POLH inh
Cc1cc(C)c2c(C)ccnc2c1	13%	nt	nt	-2%	5%	nt
CCCCn1c(SCC(=O)NC(=O)NCc2ccco2)nc2cc(S(N)(=O)=O)ccc21	8%	-9%[11.6 µM]	28µM*	?	?	79µM*
O=C1NC(=S)S/C1=C\c1ccc(SCc2ccco2)o1	?	8.9µM*	2.2µM*	?	1.8µM*	1.6µM*
CCCCCN1N=C(C)CC1=O	-2%	4%	5%	1.1µM*	1%	-8%
NC(=S)NCCCC(N)C(=O)O (stereo not drawn)	nt	nt	21%[57.1 µM]	7%[58.9 µM]	nt	-4%[57.1 µM]
O=C(COC(=O)COc1ccccc1)NCc1ccco1	0%	-4%	nt	15%	1%	-4%
O=C1C(=O)C(c2cc(O)c(O)c(O)c2)Oc2cc(O)cc(O)c21 (stereo not drawn)	1.4µM*	nt	nt	1.4µM*	1.3µM*	nt
CC[C@H](C)[C@H](NC(=O)[C@H](N)Cc1ccc(O)cc1)C(=O)N[C@@H](CC(N)=O)C(=O)N[C@@H](CC(C)C)C(=O)N[C@H](C(=O)N[C@@H](C(=O)N[C@@H](CCCN=C(N)N)C(=O)N[C@@H](CCC(N)=O)C(=O)N[C@@H](CCCN=C(N)N)C(=O)N[C@H](Cc1ccc(O)cc1)C(N)=O)[C@@H](C)O)[C@@H](C)CC	nt	nt	nt	nt	7%[60.1 µM]	nt
COc1cc(OC)c(/C=C/c2cc[n+](C)c3ccccc23)c(OC)c1	?	nt	nt	9%	1%	nt
COc1ccc(/C=C2\SC(=S)N(CCC(=O)NCCCn3ccnc3)C2=O)cc1	-3%	2%	-1%	-6%	11%	-16%
O=C(OCc1cc(=O)n2nc(-c3cccs3)sc2n1)c1ccccc1Br	8%	nt	20µM*	?	-25%	79µM*
COc1cc(C(C)=O)ccc1OCc1cn(CC(=O)c2ccc(O)cc2)nn1	?	3%	nt	4.5µM*	-8%	-19%
COCCCNc1nc(N)c([N+](=O)[O-])c(Nc2cc(OC)ccc2OC)n1	-3%	-4%	3%	52%	-11%	6%
CCOc1ccc(C2C(C(=O)Nc3ccccc3C)=C(C)Nc3nnnn32)cc1 (stereo not drawn)	0%	nt	1%	14%	-17%	-16%
CS(=O)(=O)Oc1ccc2c(c1)O/C(=C\c1cccnc1)C2=O	-23%	-1%	26%	-9%	-7%	-14%
O=C1C[C@@H](c2ccccc2Cl)N1S(=O)(=O)c1ccccc1[N+](=O)[O-]	14%	nt	nt	-9%	-4%	nt
O=C(NNC(=O)c1ccc(NC(=O)c2ccccc2)cc1)c1ccccc1	0%	-15%	79µM*	?	-9%	-9%
CCCc1nc2oc3cc(OC)ccc3c(=O)c2c(=O)n1Cc1ccco1	-15%	-29%	45µM*	?	-43%	?
O=C(C1CCCCC1)N1CCCc2ccccc21	6%	3%	89µM*	14%	-4%	-19%
Oc1cccc(/C=N/c2c(-c3ccco3)nc3ccccn23)c1	-23%	-16%[57.1 µM]	1%	25µM*	-11%	-14%
O=C(/C=C/Nc1ccc(S(=O)(=O)Nc2cnc3ccccc3n2)cc1)c1ccccc1	4%	-25%	-8%	33%	-13%	-20%
Nc1ccc(OC(=O)Nc2ccc(O)cc2)cc1	-13%	-14%	32%	20µM*	-8%	-13%
Cc1ccc2[nH]c(-c3ccc(F)cc3F)cc(=O)c2c1	nt	nt	nt	nt	-14%	nt
COc1ccc(OC)c(-n2c(C)nc3cc(C(=O)O)ccc32)c1	-14%	-5%[57.1 µM]	17%	-5%	-5%	79µM*
NC(=O)c1cccc2c1C(=O)N(C1CCCCC1)C2	-11%	-12%[57.1 µM]	?	?	?	50µM*
CC(C)=CC[C@@H](O)C1=CC(=O)c2c(O)ccc(O)c2C1=O	nt	nt	nt	nt	0.89µM*	nt
NC(=O)[C@@H]1CCCNc2c(F)cc([N+](=O)[O-])cc2C(=O)N[C@@H](CCC(=O)O)C(=O)N[C@@H](CO)C(=O)N1	-7%	-4%	11%	?	-21%	3%
COc1ccc(C=NNC(=O)CCCCC(=O)NN=Cc2ccc(OC)cc2)cc1	-1%	9%	nt	12%	2%	-21%
N=c1c(C(=O)NCc2ccc3c(c2)OCO3)cc2c(=O)n3ccccc3nc2n1Cc1cccnc1	?	-15%	40µM*	40µM*	-20%	?
